# In PubChem BioAssay (Tox21):
# Inconclusive results are not listed. The source made the active and inactive calls. Calls come from the whole dose curve.
# Assay: qHTS assay to identify small molecule agonists or antagonists of the thyroid stimulating hormone receptor (TSHR) signaling pathway - wild type cell line counter screen (AID 1259384)
# Settings: HEK293 wild type, cAMP HTRF counter-screen; series mostly up to 92.4 µM
# Excerpt: U.S. Tox21 Program National Center for Advancing Translational Sciences [NCATS] NIH Chemical Genomics Center [NCGC] U.S. Environmental Protection Agency [EPA] National Institutes of Environmental Health Sciences [NIEHS] National Toxicology Program [NTP] U.S. Food and Drug Administration [FDA] Tox21 Assay Overview: TSHR is the receptor for thyrotropin (thyroid stimulating hormone or TSH), a member of the glycoprotein hormone family. TSH is released by the anterior pituitary gland and is the main regulator of thyroid gland growth and development. Upon binding circulating thyrotropin, a G-protein signal cascade activates adenylyl cyclase and […] cAMP concentration is increased. cAMP is a key second messenger involved extensively in cellular signal transduction pathways associated with the majority of G-protein coupled receptors (GPCRs). The activation of these GPCRs by neurotransmitters, lipids, nucleotides, peptides and hormones results in the activation or the inhibition of plasma membrane-bound adenylate cyclase through heterotrimeric G-proteins. A cell-based TSHR-Hek293 assay can be used to identify TSHR agonists. To eliminate the false positive compounds identified from screening a cell-based TSHR-Hek293 cell line, cAMP assay in a wild type Hek293 cells was used as a counter screening.
# Tox21 Assay Protocol Summary: Hek293 cells (wild type) were dispensed at 800 cells/4 uL/well in 1536-well white plates using a Multidrop dispenser. After the assay plates were incubated at a 37 C/5% CO2 incubator for 18 hrs, 23 nL of compounds dissolved in DMSO, positive controls or DMSO only was transferred to the assay plate by a pin tool, followed by 1 ul medium containing Ro20-1724. After 30 min of incubation at room temperature, 2.5 ul/well of cAMP-d2 and 2.5 ul/well of anti-cAMP-cryptate were added respectively into the assay plates using a Flying Reagent Dispenser. The plates were incubated at room temperature for 1 hr. The fluorescence intensity in the plates was measured using an Envision plate reader. Each test compound was measured at 15 concentrations and in triplicates.
row,Compound,outcome
1,CC(C)(C)c1cc(Cc2cc(C(C)(C)C)c(O)c(C(C)(C)C)c2)cc(C(C)(C)C)c1O,inactive
2,C=CC(C)CCCC(C)(C)O (stereo not given),inactive
3,CNC(=O)Oc1ccc2c(c1)[C@]1(C)CCN(C)[C@@H]1N2C,inactive
4,CC(=O)CC(C)(C)O,inactive
5,COC(=O)c1cccnc1,inactive
6,Nc1ccc(Cl)c(N)c1,inactive
7,O=C(O)c1ccc(S(=O)(=O)N(Cl)Cl)cc1,inactive
8,CCCCC(C=O)CC (stereo not given),inactive
9,C=C(C)[C@H]1CC=C(C)C(=O)C1,inactive
10,NCCN1CCNCC1,inactive
11,C[Si]1(C)O[Si](C)(C)O[Si](C)(C)O[Si](C)(C)O1,inactive
12,C=C(C)C(=O)OCC(C)C,inactive
13,Cc1ccc([N+](=O)[O-])cc1S(=O)(=O)O,inactive
14,CCOCC(=O)O,inactive
15,CC1(C)NC(=O)NC1=O,inactive
16,CCCOC(=O)c1ccccc1,inactive
17,COc1cc(OC)c(C(=O)CCCN2CCCC2)c(OC)c1,inactive
18,C=CCc1ccc(OC)c(OC)c1,inactive
19,CC(=O)OCCOC(C)=O,inactive
20,O=C1C(c2[nH]c3ccccc3c2O)=Nc2ccccc21,inactive

row,Compound,outcome
1,O=C(O)c1ccc(C(=O)O)c(C(=O)O)c1,inactive
2,c1ccc2c(c1)Cc1ccccc1-2,inactive
3,CCCCOC(=O)c1ccc(N)cc1,inactive
4,N#Cc1ccccc1,inactive
5,CC(CCl)OP(=O)(OC(C)CCl)OC(C)CCl (stereo not given),inactive
6,COc1ccc(CCC(C)=O)cc1,inactive
7,CC(C)c1cccc(C(C)C)c1,inactive
8,CC(C)=CCl,inactive
9,CN(C)CCOC(=O)COc1ccc(Cl)cc1,inactive
10,CCCCCCCCCCO,inactive
11,C[C@]12CC[C@@H]3c4ccc(O)cc4CC[C@H]3[C@@H]1C[C@@H](O)[C@@H]2O,inactive
12,COCCOC(=O)c1ccccc1C(=O)OCCOC,inactive
13,CCNc1ccccc1,inactive
14,CCCCCCCCCCN,inactive
15,O=C(O)/C=C/C(=O)O,inactive
16,C=C(C)CNCC,inactive
17,Clc1ccccn1,inactive
18,COc1ccc(OC)cc1,inactive
19,C[C@]12CCC(=O)C=C1CC[C@@H]1[C@@H]2[C@@H](O)C[C@@]2(C)[C@H]1CC[C@]2(O)C(=O)CO,inactive
20,Cc1ccc(S(=O)(=O)N=C=O)cc1,inactive
